Data on 32 compounds can be found in the supplement of paper PMC12024424.

The test system of the assay is Staphylococcus aureus Sa2 (MRSA, cystic fibrosis isolate). Briefly: growth reduction vs untreated control (OD550); higher = stronger antibacterial activity. The note with it: 0.1 mM; 24 h. How it is done:
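Single-dose screen of the MedChem Express Drug Repurposing Library (0.1 mM, 1% DMSO) against planktonic MRSA S. aureus Sa2 (CF isolate) in TSB in 96-well plates, 37 °C aerobic, 24 h. Assays were run in triplicate and repeated twice.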
Turning to `CCCCCOc1ccccc1/C(=C\SC)n1ccnc1` [Neticonazole], the growth reduction was 100%.

The compound `O=C(OCC(O)CO)c1ccccc1Nc1ccnc2cc(Cl)ccc12` (configuration not stated) [Glafenine] gave a growth reduction of 100%.

Regarding `O=C(Nc1ccc(F)cc1)c1cnc(SCc2cc(OC(F)(F)F)ccc2B(O)O)nc1`, the growth reduction turned out to be 100%.

`O=c1nc(OC[C@@H]2COCCO2)cc2n1CCc1cc(C#CC3CC3)ccc1-2` registered a growth reduction of 96.2%.

Consider `Cc1ccc(C(=O)N(CCCN)[C@@H](c2nc3cc(Cl)ccc3c(=O)n2Cc2ccccc2)C(C)C)cc1` [Ispinesib], for which the growth reduction worked out at 100%.

Compound `Nc1ncccc1-c1nc2ccc(-c3ccccc3)nc2n1-c1ccc(C2(N)CCC2)cc1` [Miransertib] returned a growth reduction of 97.6%.

`COC(=O)N[C@H](C(=O)N1CCC[C@H]1c1nc(-c2ccc3c(c2)O[C@@H](c2ccccc2)n2c-3cc3cc(-c4c[nH]c([C@@H]5CCCN5C(=O)[C@@H](NC(=O)OC)C(C)C)n4)ccc32)c[nH]1)C(C)C` [Elbasvir] displayed a growth reduction of 97.8%.

For `CCCCCCCCc1ccc(CCC(N)(CO)CO)cc1` [Fingolimod], the growth reduction stood at 100%.

In the case of `Cc1cc(C)cc([C@@H]2CCCN2Cc2ccc(Oc3ccc(C(N)=O)cc3F)cc2)c1` [Aticaprant], the growth reduction is 100%.

Take `C=C[C@@H]1C[C@]1(NC(=O)[C@@H]1C[C@@H]2CN1C(=O)[C@H](C(C)(C)C)NC(=O)O[C@@H]1C[C@H]1CCCCCc1nc3ccc(OC)cc3nc1O2)C(=O)NS(=O)(=O)C1CC1` [Grazoprevir]: the growth reduction was found to be 100%.

As for `COc1cccc2c1c(O)c(C(=O)N(C)c1ccc(C(F)(F)F)cc1)c(=O)n2C` [Tasquinimod], the growth reduction came to 92.4%.

For `O=C(NCc1ccc(Oc2ccccc2)cc1)c1nc(-c2cc(Br)c(O)c(Br)c2)no1`, the growth reduction was determined as 95.3%.

`CC1(C)CCC(C)(C)c2cc(NC(=O)c3ccc(C(=O)O)cc3)ccc21` [Tamibarotene] displayed a growth reduction of 95.5%.

On to `O=C(O)c1ccc(-n2nc(-c3ccccc3O)nc2-c2ccccc2O)cc1` [Deferasirox], for which the growth reduction was 96.2%.

`C[C@H]1CNCCCN1S(=O)(=O)c1cccc2cncc(F)c12` [Ripasudil] returned a growth reduction of 100%.

For `CC1=C(/C=C/C(C)=C/C=C/C(C)=C/C(=O)Nc2ccc(O)cc2)C(C)(C)CCC1` [Fenretinide], the growth reduction worked out at 100%.

In turn, `O=C(NC[C@H]1CN(c2ccc(N3CCOCC3=O)cc2)C(=O)O1)c1ccc(Cl)s1` [Rivaroxaban] displayed a growth reduction of 100%.

The compound `CC(C(=O)O)c1ccc2c(c1)CC(=O)c1ccccc1S2` (configuration not stated) [Zaltoprofen] had a growth reduction of 96.7%.

The compound `Cc1ccc([C@@H]2O[C@H](CO)[C@@H](O)[C@H](O)[C@H]2O)cc1Cc1ccc(-c2ccc(F)cc2)s1` [Canagliflozin] had a growth reduction of 100%.

In the case of `NC(=O)c1cccc2cn(-c3ccc([C@@H]4CCCNC4)cc3)nc12` [Niraparib (tosylate)], the growth reduction was 99.5%.

In turn, `CC[C@H]1[C@@H](O)[C@@H]2[C@H](CC[C@]3(C)[C@@H]([C@H](C)CCC(=O)O)CC[C@@H]23)[C@@]2(C)CC[C@@H](O)C[C@@H]12` [Obeticholic acid] showed a growth reduction of 94.4%.

`COCC[n+]1c2c(n(Cc3cnccn3)c1C)C(=O)c1ccccc1C2=O` [Sepantronium (bromide)]: the growth reduction was 100%.

Regarding `COc1cc(NCc2ccc3nc(N)nc(N)c3c2C)cc(OC)c1OC` [Trimetrexate], the growth reduction came out at 90.4%.

For the compound `CNC(=O)c1cc(Oc2ccc(NC(=O)Nc3ccc(Cl)c(C(F)(F)F)c3)c(F)c2)ccn1` [Regorafenib (monohydrate)], the growth reduction is 100%.

`CC(C)/N=c1\cc2n(-c3ccc(Cl)cc3)c3ccccc3nc-2cc1Nc1ccc(Cl)cc1` [Clofazimine]: the growth reduction is 100%.

For `O=c1ccc2ccc(O)c(O)c2o1` [Daphnetin], the growth reduction came out at 94.5%.

`Clc1ccc(CO/N=C(\Cn2ccnc2)c2ccc(Cl)cc2Cl)c(Cl)c1` [Oxiconazole nitrate] returned a growth reduction of 100%.

As to `C[C@H](CCC(=O)O)[C@H]1CC[C@H]2[C@@H]3[C@H](O)C[C@@H]4C[C@H](O)CC[C@]4(C)[C@H]3CC[C@]12C` [Chenodeoxycholic Acid], the growth reduction turned out to be 99%.

`O=C(O)C[C@H]1CCc2c1[nH]c1ccc(OCc3ccc(C4CCCC4)c(C(F)(F)F)c3)cc21` [Etrasimod] registered a growth reduction of 99%.

`C=CCc1ccc(O)c(-c2cc(CC=C)ccc2O)c1` [Magnolol] returned a growth reduction of 100%.

Compound `C#C[C@]1(O)CC[C@H]2[C@@H]3CCc4cc(O)ccc4[C@H]3CC[C@@]21C` [Ethynyl Estradiol] displayed a growth reduction of 99.9%.

On to `COCCN1CCC(N(Cc2ccc(-c3ccc(C(F)(F)F)cc3)cc2)C(=O)Cn2c(SCc3cccc(F)c3F)cc(=O)c3ccccc32)CC1` [Rilapladib], for which the growth reduction came out at 100%.
